These results are taken from the supplement of paper PMC12067093, “Discovery and optimisation of a covalent ligand for TRIM25 and its application to targeted protein ubiquitination” (Chemical Science, 2025).

The target of the test is PYCR1_P32322_95_HIVVSCAAGVTISSIEK (UniProt P32322). In words: probe-labelled cysteine peptide fold change vs DMSO (competition) (log2 fold change); higher = less target engagement (more negative = stronger competition). The settings on record: THP-1, incubation time: 4 h.

About 21,000 targets were measured; listed, in parts, are those with the largest changes and a random draw of the rest.
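Further: competitive chemoproteomic profiling in live THP-1 cells with an iodoacetamide desthiobiotin (IA-DTB) probe, comparing probe-labelled peptide intensities in compound-treated cells against DMSO-treated controls.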

With `CC1Cc2ccccc2N1C(=O)C1CCCN(C(=O)CCl)C1` (mixture of isomers) [TRIM25 ligand 11 (diastereomer mixture)], the “probe-labelled cysteine peptide fold change” value reads like this: (10 µM) 0.0152; (50 µM) 0.0688.
